Bioassay records (PubChem)
NPR1 antag = Natriuretic polypeptide receptor (hNpr1) antagonism - Primary qHTS. HEK293 hNpr1 GloSensor cGMP, ANP-stimulated luminescence. AID 1347048, 2019. Potency, µM (top dose mostly 46.3 µM), most hits filed as inhibitors. 1.6% of 76,000 active. Atrial natriuretic peptide receptor 1 (Homo sapiens), P16066; calls by dose curve; further: nearly all actives have a fitted effect of over 60% in size
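Compound pre-incubated 30 min at room temperature on GloSensor-loaded HEK293 cells stably carrying hNpr1 and the pGS-40F cGMP biosensor. Stimulation uses hNppA at 0.1 nM final; luminescence is taken at baseline and 20 min post-agonist.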
GPT2 inh = Primary qHTS assay for inhibitors of Glutamate pyruvate transaminase 2 (GPT2). Alanine aminotransferase 2 (Homo sapiens), Q8TD30. Recombinant GPT2, coupled pyruvate oxidase/HRP Amplex Red fluorescence. Potency, µM (top dose mostly 57.7 µM), most hits filed as inhibitors. 0.25% of 100,000 active; further: nearly all actives have a fitted effect of over 60% in size
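Fluorescence read-out: pyruvate from GPT2 turnover coupled to pyruvate oxidase, HRP and Amplex Red (0.2mM ThPP, 0.2U/mL PO and HRP, 50uM Amplex final). Substrates 250uM a-KG, 2mM L-alanine; enzyme 10ng/uL; 30 min RT.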
HEK293 tox = Cytotoxic Profiling in HEK 293 Cell Line of Diverse Libraries Using Quantitative High-Throughput Screening; 6.6% of 94,000 active; Potency, µM (series often up to 115 µM), actives largely listed as inhibitors; AID 1345083, 2018; HEK 293 viability, ATP luminescence (CellTiter-Glo), 48-72 h; further: nearly all actives have a fitted effect of over 60% in size
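Viability of HEK 293 cells, plated at 250 cells/well, was judged by cellular ATP after compound treatment for 48 or 72 hr. Luminescence was imaged 10 min after CellTiter-Glo addition at room temperature.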
3T3 cytotox = Cytotoxic Profiling in NIH 3T3 Cell Line of Diverse Libraries Using Quantitative High-Throughput Screening | NIH 3T3 viability, CellTiter-Glo ATP luminescence, 48-72 h | Potency, µM (doses to about 96.7 µM), hits mostly inhibitors | 4.3% of 94,000 active | AID 1345082, 2018; further: nearly all actives have a fitted effect of over 55% in size
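Luminescent ATP readout (CellTiter-Glo, 10 min RT) after 48 or 72 hr compound exposure of NIH 3T3 cells seeded at 400 cells/well in 1536-well format; quantitative HTS.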
Luciferase inh = Firefly luciferase inhibition profiling of diverse chemical library using quantitative high-throughput screening; Potency, µM (titrated, usually from 115 µM), hits mostly inhibitors; purified P. pyralis luciferase, luminescence, biochemical; 2.5% of 76,000 active; further: nearly all actives have a fitted effect of over 65% in size
Target sequence (P08659 whole entry, looked up): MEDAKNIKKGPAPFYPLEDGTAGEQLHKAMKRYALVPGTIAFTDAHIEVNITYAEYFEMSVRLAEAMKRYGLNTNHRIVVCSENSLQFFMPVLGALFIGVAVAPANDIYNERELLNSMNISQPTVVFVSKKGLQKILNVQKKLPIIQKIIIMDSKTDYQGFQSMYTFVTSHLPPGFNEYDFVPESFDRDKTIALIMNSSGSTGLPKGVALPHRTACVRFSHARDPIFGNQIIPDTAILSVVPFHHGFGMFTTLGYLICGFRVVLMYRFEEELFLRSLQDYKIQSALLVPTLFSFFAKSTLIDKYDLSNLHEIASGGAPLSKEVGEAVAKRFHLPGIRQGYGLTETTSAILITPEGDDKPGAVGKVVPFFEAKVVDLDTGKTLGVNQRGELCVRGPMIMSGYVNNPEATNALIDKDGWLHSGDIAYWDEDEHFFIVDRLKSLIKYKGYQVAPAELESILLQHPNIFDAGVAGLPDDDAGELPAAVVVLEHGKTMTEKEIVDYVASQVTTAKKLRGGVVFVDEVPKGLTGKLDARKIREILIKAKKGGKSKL
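Purified 10nM P. pyralis luciferase with 10uM D-luciferin and 10uM ATP in 50mM Tris acetate pH 7.5, 10mM Mg acetate, 0.01% Tween-20, 0.05% BSA. qHTS titration; luminescence read by CCD imager.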
A number is an active result; . = inactive; ? = inconclusive; / = no result given. In the library only some 10% were active in any assay of this set; here they are far more common. Unless noted, the call rests on the fitted dose curve; in most records, active means well fitted curve in the direction sought with a large enough effect; inconclusive means small, poorly fitted or top-dose-only effect, or another doubt; inactive means no such curve, though single readings can be large; an effect the other way counts as inactive or inconclusive.

SMILES	NPR1 antag	GPT2 inh	HEK293 tox	3T3 cytotox	Luciferase inh
COCC1CN(Cc2cccnc2)CC12CCNCC2 (stereo not given)	.	.	.	.	.
CCC(CC)c1cc([C@H]2CN3CC[C@H]2C[C@@H]3CNC(=O)C(C)(C)C)nc(-c2ccncc2)n1	.	.	?	?	.
CC[C@H]1CN2CC[C@H]1C[C@@H]2CNC(=O)Nc1ccc(C(C)(C)C)cc1	.	.	70.8µM	?	.
COc1ccc(NC(=O)NC[C@H]2C[C@@H]3CCN2C[C@@H]3c2cc(-c3ccccc3Br)nc(C)n2)cc1	.	.	79.4µM	?	.
Cc1ncc2c(n1)C[C@@H]1CC[C@H]2N1S(=O)(=O)c1ccccc1C	.	.	.	.	.
Cc1ccnc(N2CC3CCC(C2)N3CC(F)(F)F)c1[N+](=O)[O-]	/	.	?	.	/
O=C(c1cccs1)N1[C@H]2CC[C@@H]1c1cnc(-c3ccccc3)nc1C2	?	.	?	.	.
COc1cc2c(cc1Oc1ccccc1)NC(=O)C21CCN(Cc2ccccn2)CC1	.	?	56.2µM	?	.
CCc1cc2c(s1)-n1c(C)nnc1CN=C2c1ccccc1Cl	/	.	/	/	/
O=C(NC1CC1)[C@H]1CN2CC[C@H]1C[C@@H]2Cn1cc(CO)nn1	.	.	.	.	.
CC(C)CN1Cc2ccccc2-n2ccnc2C12CCN(C(=O)c1cccc(F)c1)CC2	.	.	35.5µM	?	.
COCCOCC(=O)N1CCC2(CC1)c1nccn1-c1ccccc1CN2CC(C)C	.	.	.	.	.
FC(F)(F)CN1C2CCC1CN(c1nnc(Cl)c3ccccc13)C2	/	.	79.4µM	?	/
O=C(c1cccs1)N1[C@H]2CC[C@@H]1c1cnc(-c3ccc(F)cc3)nc1C2	11.2µM	.	?	?	?
CCC(CC)c1cc([C@H]2CN3CC[C@H]2C[C@@H]3CNC(C)=O)nc(-c2ccncc2)n1	?	.	100µM	44.7µM	.
COc1ccc(-c2cn(C[C@H]3CC4CCN3C[C@@H]4C(=O)NCc3ccccc3OC)nn2)cc1 (stereo not given in full)	.	.	?	?	.
COc1cc2c(cc1OCC1CC1)NC(=O)C21CCN(Cc2cccc(O)c2)CC1	.	.	89.1µM	?	?
CC(C)c1ccc(NC(=O)OC[C@H]2C[C@@H]3CCN2C[C@@H]3c2cc(C3CCCC3)nc(-c3ccncc3)n2)cc1	.	.	3.55µM	4.47µM	?
C[C@]12Cc3nonc3C[C@@H]1CC[C@@H]1[C@@H]2CC[C@@]2(C)[C@H]1CC[C@]2(C)O	/	.	/	/	/
CCOC(=O)[C@@H]1[C@H]2c3ccccc3N(C)C(=O)[C@H]2N(C(=O)c2cccs2)[C@@H]1c1ccccc1	/	/	79.4µM	?	/
Cc1nc(-c2ccccc2Br)cc([C@H]2CN3CC[C@H]2C[C@@H]3CNC(=O)NC(C)C)n1	.	.	79.4µM	?	.
C#CCN1C(=O)[C@@H]2[C@H](c3ccccc31)[C@@H](C(=O)OCC)[C@@H](c1ccccc1)N2C(=O)c1ccco1	/	/	31.6µM	?	/
CC[C@H]1CN2CC[C@H]1C[C@@H]2CNC(=O)Nc1cccc(C#N)c1	.	.	?	.	.
CCC(CC)c1cc([C@H]2CN3CC[C@H]2C[C@@H]3CNC(=O)C2CCC2)nc(-c2ccncc2)n1	.	.	.	?	.
CSc1cccc(NC(=O)NC[C@H]2C[C@@H]3CCN2C[C@@H]3CN2CCSCC2)c1	.	.	?	100µM	.
SMILES	NPR1 antag	GPT2 inh	HEK293 tox	3T3 cytotox	Luciferase inh
COc1cc2c(cc1-c1cnn(C)c1)NC(=O)C21CCN(C(C)=O)CC1	.	.	.	31.6µM	.
CC[C@H]1CN2CC[C@H]1C[C@@H]2COC(=O)Nc1cc(OC)cc(OC)c1	.	.	100µM	?	.
O=C(c1ccc2c(c1)OCO2)N1[C@H]2CC[C@@H]1c1cnc(-c3ccc(F)cc3)nc1C2	.	.	44.7µM	?	.
COc1cc2c(cc1Oc1ccccc1)NC(=O)C21CCN(c2nccs2)CC1	.	.	?	.	.
CC(C)(C)NC(=O)N1[C@H]2CC[C@@H]1c1cnc(-c3ccccc3)nc1C2	.	.	.	.	.
Cc1nc(-c2ccco2)cc([C@H]2CN3CC[C@H]2C[C@@H]3CNC(=O)C2CCC2)n1	.	.	.	?	.
CC(C)c1ccc(NC(=O)OC[C@H]2C[C@@H]3CCN2C[C@@H]3c2cc(C3CCCCC3)nn2C)cc1	.	.	14.1µM	22.4µM	.
Cc1ccsc1C(=O)N1[C@H]2CC[C@@H]1c1cnc(-c3ccccc3)nc1C2	/	.	10µM	?	/
COc1cc2c(cc1-c1ccc(O)c(F)c1)NC(=O)C21CCN(C(C)=O)CC1	.	.	.	28.2µM	.
CC(C)CN1Cc2ccccc2-n2ccnc2C12CCN(C(=O)c1ccoc1)CC2	.	.	?	?	.
C=C1[C@@H](O)[C@]2(O)OC[C@]34C2[C@]2(C)C(C[C@H]3OC(=O)[C@H](O)[C@@]14O)C(C)=CC(=O)[C@H]2O (stereo not given in full)	/	.	/	/	/
CCCNC(=O)OC[C@H]1C[C@@H]2CCN1C[C@@H]2c1cc(C(CC)CC)nc(-c2ccncc2)n1	?	.	?	39.8µM	.
COc1cc2c(cc1OCc1ccncc1)NC(=O)C21CCN(Cc2cccc(O)c2)CC1	.	.	?	?	.
CCOC(=O)[C@H]1CN(S(=O)(=O)Cc2ccccc2)[C@]2(C)C(=O)N(CC3CC3)c3ccccc3[C@H]12	/	.	?	?	/
C#C[C@H]1CN2CC[C@H]1C[C@@H]2CNS(=O)(=O)c1ccc2ccccc2c1	.	.	?	?	.
COc1cc2c(cc1OCc1ccncc1)NC(=O)C21CCN(Cc2ccccc2)CC1	.	.	100µM	79.4µM	.
Cc1nc(-c2ccccc2Br)cc([C@H]2CN3CC[C@H]2C[C@@H]3CNC(=O)NC2CCCCC2)n1	.	.	?	?	.
CCC(CC)c1cc([C@H]2CN3CC[C@H]2C[C@@H]3COC(=O)Nc2ccc(C(C)(C)C)cc2)nc(-c2ccncc2)n1	.	.	7.08µM	5.01µM	?
CC(=O)N1CCC2(CC1)C(=O)NN=C2c1cccnc1	.	.	.	.	.
Cc1ccc(CNC(=O)N2[C@H]3CC[C@@H]2c2cncnc2C3)cc1	.	.	.	.	.
Cc1nc(C)c(C(=O)N2[C@H]3CC[C@@H]2c2cnc(-c4ccc(F)cc4)nc2C3)s1	15.8µM	.	?	.	?
Cc1nc(-c2ccc(N(C)C)cc2)cc([C@H]2CN3CC[C@H]2C[C@@H]3COC(=O)Nc2ccc(C(C)C)cc2)n1	?	.	3.55µM	3.55µM	?
CC(C)CN1Cc2ccccc2-n2ccnc2C12CCN(C(=O)c1ccco1)CC2	.	.	44.7µM	?	.
COc1cc(CCN)cc(OC)c1OC	/	.	/	/	/
Cc1cccc(-c2ncc(CN3CCC4(CCCNC4)C3)cn2)c1 (stereo not given)	.	.	?	?	.
O=C(c1ccccc1)N1C[C@@H]2C[C@H](C1)c1c(/C=C/c3ccc(Cl)cc3)ccc(=O)n1C2	.	.	89.1µM	?	.
CN1CN(c2ccccc2)C2(CCN(CCCC(=O)c3ccc(F)cc3)CC2)C1=O	/	.	/	/	/
CCOCC(=O)N1CCC2(CC1)c1nccn1-c1ccccc1CN2CC(C)C	.	.	?	.	.
CCC(CC)c1cc([C@H]2CN3CC[C@H]2C[C@@H]3CNC(=O)c2ccccc2)nc(-c2ccncc2)n1	.	?	?	.	.
